# The campaign covered roughly 1,300 compounds. About 980 (75%) were called active. Inconclusive results (about 4%) are left out. The list shows a part of the results. Unmarked numbers belong to inactive results.
# Target: Sulfhydryl oxidase 1 (Homo sapiens) (UniProt O00391)
# Experiment: QSOX1 enzyme inhibitors, primary screen, biochemical, HyperBlu H2O2 luminescence, HTS (AID 1347420); note: values above 100% were filed as inconclusive
# Settings: recombinant QSOX1, HyperBlu H2O2 luminescence, at 12.5 µM, stronger effect = higher value; active = any value above zero unless noted
# Chain of Sulfhydryl oxidase 1 (Homo sapiens) (O00391 whole entry, looked up): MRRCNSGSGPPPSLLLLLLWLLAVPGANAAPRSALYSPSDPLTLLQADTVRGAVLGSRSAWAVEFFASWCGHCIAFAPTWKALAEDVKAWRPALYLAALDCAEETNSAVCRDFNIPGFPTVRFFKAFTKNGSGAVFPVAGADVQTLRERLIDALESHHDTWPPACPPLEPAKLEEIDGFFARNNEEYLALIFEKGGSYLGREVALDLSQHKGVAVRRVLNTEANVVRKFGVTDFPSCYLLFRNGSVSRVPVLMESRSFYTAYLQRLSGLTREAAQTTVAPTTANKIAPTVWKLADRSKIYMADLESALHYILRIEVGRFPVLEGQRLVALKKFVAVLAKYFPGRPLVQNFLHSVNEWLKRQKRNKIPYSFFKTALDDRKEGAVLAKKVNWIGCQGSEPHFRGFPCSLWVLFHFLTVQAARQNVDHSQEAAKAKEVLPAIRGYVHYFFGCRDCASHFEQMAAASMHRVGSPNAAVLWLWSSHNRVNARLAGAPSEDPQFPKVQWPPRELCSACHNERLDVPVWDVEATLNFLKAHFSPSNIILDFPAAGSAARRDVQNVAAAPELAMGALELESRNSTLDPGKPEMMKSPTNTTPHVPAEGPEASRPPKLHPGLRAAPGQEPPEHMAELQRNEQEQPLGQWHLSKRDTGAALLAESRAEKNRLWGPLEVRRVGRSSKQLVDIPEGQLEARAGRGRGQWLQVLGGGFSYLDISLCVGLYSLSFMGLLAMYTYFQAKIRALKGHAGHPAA
row,SMILES,inhibition
1,O=C1CCCN1CC#CCN1CCCC1,12.7% [setting not given] (active)
2,N[C@@H](CCl)C(=O)O,8.8% (active)
3,NCCc1ccc(S(=O)(=O)F)cc1,22.8% (active)
4,CC(Cc1ccc(O)cc1)NCC(O)c1cc(O)cc(O)c1 (stereo not given),15% [setting not given] (active)
5,Fc1ccc(C(OCCN2CCN(CCCc3ccccc3)CC2)c2ccc(F)cc2)cc1,14.6% (active)
6,C=CCN1CC[C@]23c4c5ccc(O)c4O[C@H]2/C(=N/NC(=O)c2ccccc2)CC[C@@]3(O)[C@H]1C5,24.9% [setting not given] (active)
7,Cc1cccc(C)c1NC(=O)CN1CCCC1=O,13.4% [setting not given] (active)
8,NC(CP(=O)(O)O)C(=O)O (stereo not given),2.2% (active)
9,NCCCP(=O)(O)O,-9.2%
10,Ic1ccccc1CNC1C2CCN(CC2)C1C(c1ccccc1)c1ccccc1 (stereo not given),11% (active)
11,c1ccc2c(c1)OCC(C1=NCCN1)O2 (stereo not given),3.2% (active)
12,COc1cc(CC(C)N)c(OC)cc1I (stereo not given),7.8% [setting not given] (active)
13,CCCCCCC(C)(C)c1ccc([C@@H]2C[C@H](O)CC[C@H]2CCCO)c(O)c1,3.2% [setting not given] (active)
14,CC(=O)OCC1=C(C(=O)O)N2C(=O)[C@@H](NC(=O)CCC[C@@H](N)C(=O)O)[C@H]2SC1,-10.7%
15,O=c1[nH]c2ccccc2n1C1CCN(CCCC(c2ccc(F)cc2)c2ccc(F)cc2)CC1,-0.3% [setting not given]
16,NCC(CC(=O)O)c1ccc(Cl)cc1 (stereo not given),0% [setting not given]
17,c1ccc(C2(c3ccccc3)CC2C2=NCCN2)cc1 (stereo not given),6.4% (active)
18,CCCN1CC[C@@H]2c3cc(O)ccc3CC[C@@H]21,18.3% (active)
19,Clc1cc(I)cc(Cl)c1NC1=NCCN1,3.8% (active)
20,NC1CC1c1ccccc1 (stereo not given),14.9% (active)
21,O=[N+]([O-])/C=C/c1ccc2c(c1)OCO2,19.2% (active)
22,CCN(CCCl)Cc1ccccc1Br,18% (active)
23,CCCn1c(C)c(C(=O)c2ccc3ccccc3c2)c2ccccc21,-8.8% [setting not given]
24,NNC(=O)c1ccc(O)cc1,3.3% (active)
25,CC(C)(C)NCC(O)c1ccccc1Cl (stereo not given),6.8% (active)

row,SMILES,inhibition
1,Cc1c(C(=O)c2cccc3ccccc23)c2cccc3c2n1[C@H](CN1CCOCC1)CO3,-2.1% [setting not given]
2,CNc1ccc2oc(C[C@H]3O[C@@]4(CC[C@H]3C)O[C@H]([C@H](C)C(=O)c3ccc[nH]3)[C@H](C)C[C@H]4C)nc2c1C(=O)O,30.5% [setting not given] (active)
3,C#CCOC(=O)C1=CCCN(C)C1,17.9% (active)
4,Cc1ccc(S(=O)(=O)N[C@@H](CCCCN)C(=O)CCl)cc1,11.5% (active)
5,CC(N)Cc1c[nH]c2ccc(O)cc12 (stereo not given),79% [setting not given] (active)
6,N[C@@]1(C(=O)O)CC[C@@H](C(=O)O)C1,12.2% (active)
7,CNCCc1ccc(O)c(O)c1,50.2% (active)
8,C=C(C)[C@H]1Cc2c(ccc3c2O[C@@H]2COc4cc(OC)c(OC)cc4[C@@H]2C3=O)O1,-11.7% [setting not given]
9,CC1(C(=O)O)C2CCC(O2)C1(C)C(=O)O (stereo not given),-0.6%
10,C[Se]C[C@H](N)C(=O)O,-0.1%
11,O=S1(=O)N(CCN2CC=C(c3c[nH]c4cc(F)ccc34)CC2)c2cccc3c2N1CCC3,25.1% (active)
12,NCC(CP(=O)(O)O)c1ccc(Cl)cc1 (stereo not given),-10.6%
13,CN(N=O)c1ccc(O)c(O)c1,9% (active)
14,O=C1CC[C@@]2(O)C3Cc4ccc(O)c5c4C2(CCN3CC2CC2)[C@H]1O5 (stereo not given in full),16.8% [setting not given] (active)
15,CCCN1CCC[C@@H](c2cccc(O)c2)C1,25.8% (active)
16,CC(C)Oc1cccnc1N(C)C1CCN(Cc2ccccc2)CC1,7% (active)
17,CCCN1CCO[C@@H]2c3cc(O)ccc3OC[C@H]21,27.5% (active)
18,CC(C)NC(C)Cc1ccc(I)cc1 (stereo not given),19.1% [setting not given] (active)
19,C=CCN1C[C@@H](C)N([C@H](c2ccc(C(=O)N(CC)CC)cc2)c2cccc(OC)c2)C[C@@H]1C,7.5% (active)
20,CCCN(CCC)[C@@H]1CCc2ccc(O)cc2C1,10.7% (active)
21,CN1CCc2cccc(Cl)c2CC1,1.7% (active)
22,CN1C2CCC1CC(OC(=O)c1cc(Cl)cc(Cl)c1)C2 (stereo not given),5.4% (active)
23,CC12NC(Cc3ccccc31)c1ccccc12 (stereo not given),3.8% [setting not given] (active)
24,Oc1ccc2c3c1O[C@H]1c4[nH]c5c(c4C[C@@]4(O)[C@@H](C2)N(CC2CC2)CC[C@]314)C[C@@]1(O)[C@H]2Cc3ccc(O)c4c3[C@@]1(CCN2CC1CC1)[C@H]5O4,25.2% (active)
25,CNCCc1c[nH]c2ccc(O)cc12,55.9% [setting not given] (active)

# — PubChem BioAssay AID1347420 (Sanford-Burnham Center for Chemical Genomics, 2020)
